± gives the standard deviation of the averaged measurements. Whole data set: some 25,000 sequences, median “ln(normalized median fluorescence intensity)” near 10, cut for the highest 2% near 12. The sample as a whole holds a higher share of the highest values than the screen did.

This assay concerns PfAP2-G AP2 domain (GST-tagged). Kind of assay: gcPBM binding intensity (ln(normalized median fluorescence intensity)); higher = stronger DNA binding. Put shortly:
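After 1 h on an Agilent 4 × 180k array of primer-extended double-stranded 36-bp intergenic genomic probes and negative controls, bound GST-tagged P. falciparum DNA-binding domains were detected with Alexa488 anti-GST antibody and scanned at 488 nm. The domains had been expressed in E. coli, and binding took place in 1× PBS with 1% milk, 0.2 mg/ml BSA, 0.5% salmon testes DNA and 0.03% Triton X-100. Binding intensity is the highest Masliner-normalised natural-log median intensity across replicate spots of either probe orientation.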
Take “AATAGTAAAAGATATACACACACCAAAAAATATAAT [CACACA_site5293]”: the “gcPBM binding intensity (ln)” value amounted to 10.2 ± 0.12. To “ATATATATATATATATGTACTTAATATTTCTTATTT [XGTACX_site6206]” belongs 11 ± 0.76; to “TATAAACGTATAATATGTACACACACATATATACAA [XGTACX_site1686]”, 11.3 ± 0.94; to “TATATATATATAATGTGTACACAAATATATATTATA [XGTACX_site8786]”, 11.7 ± 1.1.

With “TTCGACGAGAGCAAGTGTACTCTTGAATAATTTATA [XGTACX_site7613]”, the “gcPBM binding intensity (ln)” value was 11.3 ± 0.9. To “TCTGTAGTTTTTTACAGTACTTTTAGGTAATACATA [XGTACX_site7417]” belongs 11 ± 0.79; to “ACATATATATATATGTGTACATATTTATACAACAAT [XGTACX_site6660]”, 11.6 ± 0.78; to “ATTAAAATAATACGTACACACATGTATAATACATAT [CACACA_site1005]”, 11.5 ± 0.91. For “ATTATATATACATATACACACATACGTACATACATA [CACACA_site9194]” the value was 11.5 ± 0.93; for “TATATATACATATACACACACACACCCATATATATA [CACACA_site2246]”, 10.1 ± 0.2. For “ATATAATTACATTGATGTACACGAAATGATTAACAT [XGTACX_site5183]” the value was 11.7 ± 1.1.

Regarding “AAATTTTAAATAGTATGTACGTATGAAATATATATG [XGTACX_site7511]”, the “gcPBM binding intensity (ln)” value was found to be 11.4 ± 0.79. In the case of “CACAGACACCCATACACACACATACCCATATATATA [CACACA_site5023]”, the “gcPBM binding intensity (ln)” value was found to be 10.4 ± 0.26. To “ATATGTTCCGAAGGTTGTACACACATAGAAATATAC [XGTACX_site8227]” belongs 11.6 ± 1; to “TACGTATTTTAATATTTACACACTTATTTTTTATAT [CACACA_site7924]”, 10.2 ± 0.13. For the sequence GAGGTCTTTTTTAATGTGCACATATATATATATATA, the “gcPBM binding intensity (ln)” value came to 10.7 ± 0.51.

In the case of “TAAACAGATATATTTTGTACATATTGTATATTTTGT [XGTACX_site713]”, the “gcPBM binding intensity (ln)” value was determined as 10.6 ± 0.28. To “TGTAGTTTTTATTTATGTACGCATAACATAATTTAA [XGTACX_site104]” belongs 11.6 ± 0.7; to “AAAAAAAAAAAAAAAACACACAATAAAGTAAAATTT [CACACA_site135]”, 10.15 ± 0.049; to “AAGTTTTATTTAAATTGTACTAAAATTTTTATATTA [XGTACX_site7065]”, 11 ± 0.69. For “ATTTTTGTAATTATTTGTACACATTTATTTATGTGT [XGTACX_site1864]” the value was 11.5 ± 0.73; for “TTCCCTTTTGTAAAATGTACATATATATTTAAACAA [XGTACX_site3263]”, 11.2 ± 0.54.

For the sequence “ATAATAAACATATATGTACACACATATACATATATA [CACACA_site8924]”, the “gcPBM binding intensity (ln)” value was determined as 11.3 ± 0.94. For “GTATGTATGTATATATGTACACATTATTATTTAATG [XGTACX_site5802]” the value was 11.6 ± 1; for “TATATATATATATGGGGTACAAATGGTCAGTATTAT [XGTACX_site1223]”, 11.7 ± 0.97. To “ATATATAAAATATATTGTACATTAACATATATATTT [XGTACX_site2055]” belongs 10.7 ± 0.43.

Regarding “TATGATTTTTATATATGTACGTATGGTGTTTTACAA [XGTACX_site6100]”, the “gcPBM binding intensity (ln)” value stood at 11.3 ± 0.53. To “AATAATGTATGAAATAAACACACAAGTAAGTACATA [CACACA_site8776]” belongs 11.7 ± 0.91; to “GCTTATTTTAATTCTTGTACTTATTTATATACAAAT [XGTACX_site2099]”, 11.2 ± 0.83. To “ATTAAATACATTAACACACACACAAATAAATACATA [CACACA_site5583]” belongs 10.2 ± 0.25; to “TATATATTCATGTGTACACACAAAAAAAAATAAAGT [CACACA_site2207]”, 11.7 ± 0.9; to “AAATAAAATAAAAGCACACAAAATGTAAATAATTAT [CACACA_site2775]”, 10.01 ± 0.035. To “AACACCAAACAAAGGTGTACATATAGGAAAAAATCT [XGTACX_site1006]” belongs 11.3 ± 0.81. “TATATAAACCCACCTACACACACAACGTAAATGCAT [CACACA_site8702]”: the “gcPBM binding intensity (ln)” value was 10.2 ± 0.14.

“AATTTGTTATGTATATGTACATAAATAGATATATGA [XGTACX_site3930]”: the “gcPBM binding intensity (ln)” value was found to be 11.2 ± 0.7. For TTTACATTTTAGGAAGTGCATATAATAAATACTATC the value was 10.1 ± 0.2; for “TTTTTTTTTTCTTTTTTTTATTATATTAACGGAATT [GTGCAC_negctrl_site104]”, 9.82 ± 0.17. To “ACCCATTGCTCACGTGCACACATAGAAAAATAATTC [CACACA_site4389]” belongs 10.8 ± 0.58; to “TATATATATATAAGAAGTACAGAAAATTAGAAAAAA [XGTACX_site8773]”, 11.7 ± 1.1; to “AGTTTCCATATGAGGTGTACATATATAATTTATTAT [XGTACX_site2369]”, 11.6 ± 0.71. To “TAAATATTTTTTTAGACACACATATATCTATGATAT [CACACA_site1107]” belongs 9.705 ± 0.049. Consider “TATATCTGTAAATGCACACATATGTGGATATACTTA [CACACA_site5013]”, for which the “gcPBM binding intensity (ln)” value stood at 10.1. For “TTTATATACAAAAATGCACACGAAAAGTAATATATA [CACACA_site9387]” the value was 10.28 ± 0.049. For “ATTAAATATATTTTGCGTACACAAAAAAATACGTTC [XGTACX_site3862]” the value was 11.6 ± 0.97; for “ATAGAATAATATTGTAGTACTAAAAATATTCATTTT [XGTACX_site6447]”, 11.4 ± 0.92.
